Data taken from the supplement of paper PMC3334620.
Whole data set: some 33,000 sequences, median “E-score (-0.5 to 0.5)” near -0.01, cut for the highest 2% near 0.26. This excerpt belongs to a sample that is enriched for the highest values.

These sequences were tested against Ste12 (UniProt P13574) (assay: PBM E-score (8-mer binding enrichment) (E-score (-0.5 to 0.5)); higher = stronger / more preferred TF binding). Settings: protein concentration: 200 nM; construct: GST-DNA-binding domain.
Chain of UniProt P13574 (P13574 whole entry, the tested form may be a part): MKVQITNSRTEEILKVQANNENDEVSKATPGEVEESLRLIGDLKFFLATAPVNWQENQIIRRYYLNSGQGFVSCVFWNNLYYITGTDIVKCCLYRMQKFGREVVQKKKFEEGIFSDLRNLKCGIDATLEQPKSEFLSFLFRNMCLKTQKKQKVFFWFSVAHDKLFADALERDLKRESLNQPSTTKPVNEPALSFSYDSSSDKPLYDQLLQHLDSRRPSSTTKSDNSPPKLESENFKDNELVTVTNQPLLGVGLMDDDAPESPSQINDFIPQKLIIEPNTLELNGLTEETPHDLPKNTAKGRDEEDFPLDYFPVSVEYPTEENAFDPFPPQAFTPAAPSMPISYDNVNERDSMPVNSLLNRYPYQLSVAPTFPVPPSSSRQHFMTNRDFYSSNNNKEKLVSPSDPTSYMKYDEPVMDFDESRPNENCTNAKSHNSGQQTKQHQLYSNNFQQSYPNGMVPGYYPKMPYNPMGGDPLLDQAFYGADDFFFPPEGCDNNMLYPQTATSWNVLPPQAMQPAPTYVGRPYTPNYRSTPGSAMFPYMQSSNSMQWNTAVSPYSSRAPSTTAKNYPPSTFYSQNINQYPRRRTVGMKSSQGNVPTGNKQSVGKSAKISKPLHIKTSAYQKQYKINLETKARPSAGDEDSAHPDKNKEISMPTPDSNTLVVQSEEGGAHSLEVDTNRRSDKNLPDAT
Experimental: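 Universal 'all 10-mer' protein binding microarrays (Agilent AMADID 015681) probed with GST-tagged S. cerevisiae TFs (full-length or DBD) made by in vitro transcription/translation (PURExpress), about 100-200 nM. Bound TF was detected with fluorescent anti-GST. Each ungapped 8-mer (which stands for itself and its reverse complement) is scored by the PBM enrichment score (E-score), a modified Wilcoxon-Mann-Whitney statistic from -0.5 to +0.5, computed with the Universal PBM Analysis Suite. Scale: above 0.35 generally sequence-specific binding.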
For ATAAAAGG, the “PBM E-score” value was 0.0863.
For AAACACTA, the “PBM E-score” value was 0.273.
GGATGAAA was tested, and the “PBM E-score” value was 0.395.
For AAAAAAGA, the “PBM E-score” value was 0.182.
In the case of GCCCGATA, the “PBM E-score” value is reported as -0.0773.
In the case of CGTTTCGA, the “PBM E-score” value is reported as 0.195.
In the case of AGGAGGGA, the “PBM E-score” value is reported as -0.0567.
With GTTCCGAA the “PBM E-score” value was 0.137.
For CGCCAATA, the “PBM E-score” value was 0.036.
ATTTTACG was tested, and the “PBM E-score” value was 0.243.
With CGTGTAAG the “PBM E-score” value was -0.0021.
In the case of AAACATGC, the “PBM E-score” value is reported as 0.231.
AACAGCCA was tested, and the “PBM E-score” value was -0.019.
For GGCGGGGA, the “PBM E-score” value was 0.407.
ATGATAAA was tested, and the “PBM E-score” value was 0.209.
AGAACTCA was tested, and the “PBM E-score” value was 0.117.
With ACTAGCTA the “PBM E-score” value was -0.0308.
For CATTTTCC, the “PBM E-score” value was 0.123.
In the case of CCCAGGGC, the “PBM E-score” value is reported as -0.256.
In the case of GCGCACCC, the “PBM E-score” value is reported as -0.0102.
For CAACGCGG, the “PBM E-score” value was -0.0344.
In the case of CGTTAGGC, the “PBM E-score” value is reported as -0.0275.
With CCCTAGTA the “PBM E-score” value was 0.0343.
For AAGGTCCC, the “PBM E-score” value was -0.279.
CAGGGTAG was tested, and the “PBM E-score” value was -0.114.
In the case of AGAAAAGA, the “PBM E-score” value is reported as 0.297.
In the case of TCCCGCAA, the “PBM E-score” value is reported as 0.18.
In the case of AAGTAGCA, the “PBM E-score” value is reported as 0.0754.
In the case of CGGATGAG, the “PBM E-score” value is reported as -0.11.
With GCGTCTCA the “PBM E-score” value was 0.166.
In the case of CTACCAAA, the “PBM E-score” value is reported as 0.0171.
With CATTCGAA the “PBM E-score” value was 0.11.
GAGTTGGA was tested, and the “PBM E-score” value was 0.0912.
GTGCGCAC was tested, and the “PBM E-score” value was 0.355.
TAGGCGGA was tested, and the “PBM E-score” value was -0.0248.
For AGCTAGCT, the “PBM E-score” value was -0.0845.
With CTTTGCAC the “PBM E-score” value was -0.0246.
With ACCAGTCT the “PBM E-score” value was -0.25.
In the case of ATCCTTTG, the “PBM E-score” value is reported as 0.0895.
For AATGAAGA, the “PBM E-score” value was 0.304.
With ATAGGGCA the “PBM E-score” value was -0.109.
In the case of CCGCCTCC, the “PBM E-score” value is reported as -0.123.
AACATTAA was tested, and the “PBM E-score” value was 0.301.
For GACAGCCC, the “PBM E-score” value was -0.085.
For AGTATCAA, the “PBM E-score” value was 0.217.
In the case of ACCCATCC, the “PBM E-score” value is reported as 0.00204.
With GCCCCTCA the “PBM E-score” value was 0.0515.
In the case of ATAAAAAG, the “PBM E-score” value is reported as 0.315.
AAAGCGGC was tested, and the “PBM E-score” value was 0.054.
With AACACTTC the “PBM E-score” value was 0.135.
For ATAATTTG, the “PBM E-score” value was 0.212.
In the case of ATTTAGCG, the “PBM E-score” value is reported as -0.0176.
With CGCTCCTC the “PBM E-score” value was -0.106.
With AGATGAAA the “PBM E-score” value was 0.39.
For CATATATC, the “PBM E-score” value was 0.0851.
With ACGATCGA the “PBM E-score” value was -0.106.
For ACTATTGG, the “PBM E-score” value was -0.0275.
With CAAAAACC the “PBM E-score” value was 0.128.
For CGGAATAC, the “PBM E-score” value was 0.134.
With ATAAAAGC the “PBM E-score” value was -0.00425.
In the case of CACATAGA, the “PBM E-score” value is reported as -0.0651.
With CAAAATAC the “PBM E-score” value was 0.115.
For ACAGTTTG, the “PBM E-score” value was 0.016.
For ATCAATTA, the “PBM E-score” value was 0.289.
In the case of GGTAGAAC, the “PBM E-score” value is reported as -0.101.
With CCCCACCA the “PBM E-score” value was 0.102.
With AAACGATA the “PBM E-score” value was 0.279.
For TCGAAACA, the “PBM E-score” value was 0.395.
ATATTAAC was tested, and the “PBM E-score” value was 0.285.
ACGAAACA was tested, and the “PBM E-score” value was 0.327.
For GTCTCTCA, the “PBM E-score” value was -0.184.
For CTGGGGTA, the “PBM E-score” value was -0.145.
For AGTATGGG, the “PBM E-score” value was -0.0937.
In the case of GGTTAGCA, the “PBM E-score” value is reported as -0.0625.
CAGTTTCG was tested, and the “PBM E-score” value was 0.181.
In the case of ATGACTAG, the “PBM E-score” value is reported as -0.183.
In the case of CGAATCCG, the “PBM E-score” value is reported as 0.0624.
For TAGTGATA, the “PBM E-score” value was -0.126.
With CCTGGTAG the “PBM E-score” value was -0.00862.
With CATTTCCC the “PBM E-score” value was 0.295.
In the case of AAGATCAC, the “PBM E-score” value is reported as -0.0426.
In the case of ACGCTTGG, the “PBM E-score” value is reported as -0.293.
With GCTCAGCA the “PBM E-score” value was -0.0833.
In the case of ATTTTTTA, the “PBM E-score” value is reported as 0.331.
With CAGTAAGG the “PBM E-score” value was -0.0592.
For TAACCCGA, the “PBM E-score” value was -0.0489.
In the case of AGTGAAAT, the “PBM E-score” value is reported as 0.0994.
AGTGTTTG was tested, and the “PBM E-score” value was 0.245.
For AAACGGAT, the “PBM E-score” value was 0.265.
With CCCGCCAC the “PBM E-score” value was 0.213.
CCAGAGTA was tested, and the “PBM E-score” value was 0.03.
TATTAAGA was tested, and the “PBM E-score” value was 0.0777.
In the case of CGGCTAAG, the “PBM E-score” value is reported as 0.0459.
ACCCACCC was tested, and the “PBM E-score” value was 0.314.
In the case of CCCGCCGA, the “PBM E-score” value is reported as -0.0475.
With GGTGGGTA the “PBM E-score” value was 0.0601.
In the case of ACGAAACG, the “PBM E-score” value is reported as 0.31.
With ATAATTAA the “PBM E-score” value was 0.276.
AATGTCAT was tested, and the “PBM E-score” value was 0.0301.
For CCGGTCTA, the “PBM E-score” value was -0.191.
In the case of CCAAAACG, the “PBM E-score” value is reported as 0.254.
AAAGGGAT was tested, and the “PBM E-score” value was 0.00067.
For ACTAATAC, the “PBM E-score” value was 0.131.
AAGTGGGC was tested, and the “PBM E-score” value was -0.0304.
AACATAAA was tested, and the “PBM E-score” value was 0.249.
In the case of AGAAACCA, the “PBM E-score” value is reported as 0.194.
With GCTGTGAA the “PBM E-score” value was -0.0834.
With AACTGAAG the “PBM E-score” value was 0.158.
With ATGTGTCA the “PBM E-score” value was 0.119.
AAGACCTA was tested, and the “PBM E-score” value was -0.0739.
In the case of ACCAGTAC, the “PBM E-score” value is reported as -0.11.
For TGAAAACA, the “PBM E-score” value was 0.162.
With ATCATAAG the “PBM E-score” value was 0.0492.
CTTTAGTC was tested, and the “PBM E-score” value was -0.0859.
AAAACACA was tested, and the “PBM E-score” value was 0.198.
For GAAACAGA, the “PBM E-score” value was 0.287.
In the case of CCGCCCGG, the “PBM E-score” value is reported as -0.0452.
With ACTTTTAC the “PBM E-score” value was 0.263.
With AGGAAACA the “PBM E-score” value was 0.19.
In the case of CTGTTTAC, the “PBM E-score” value is reported as 0.0415.
AGAAACGA was tested, and the “PBM E-score” value was 0.207.
In the case of CCGAAAAA, the “PBM E-score” value is reported as 0.269.
TGAGGTAA was tested, and the “PBM E-score” value was 0.128.
For GTCCGAAA, the “PBM E-score” value was 0.211.
With GATGCAAC the “PBM E-score” value was -0.0126.
With GAACCCGA the “PBM E-score” value was -0.0553.
In the case of ACATGAAG, the “PBM E-score” value is reported as 0.091.
CTAGAATA was tested, and the “PBM E-score” value was 0.171.
CTCAACTC was tested, and the “PBM E-score” value was 0.141.
For CATATATG, the “PBM E-score” value was 0.18.
With GCTCTACC the “PBM E-score” value was -0.167.
With AAAAATTT the “PBM E-score” value was 0.138.
With CCGCCCCA the “PBM E-score” value was 0.417.
For ACGATGAC, the “PBM E-score” value was -0.173.
ATGTGCTG was tested, and the “PBM E-score” value was 0.133.
For GTGAGACA, the “PBM E-score” value was 0.256.
CCCCCCTC was tested, and the “PBM E-score” value was -0.244.
AGTTTCGC was tested, and the “PBM E-score” value was 0.184.
With AATTTATG the “PBM E-score” value was 0.205.
With CACGAAAA the “PBM E-score” value was 0.243.
ATCGCACA was tested, and the “PBM E-score” value was 0.0146.
In the case of ATTTTAAA, the “PBM E-score” value is reported as 0.348.
For ACCCGCCG, the “PBM E-score” value was 0.137.
AAGGGAGG was tested, and the “PBM E-score” value was -0.0233.
In the case of GGTTGAAA, the “PBM E-score” value is reported as 0.292.
AGCTGAAC was tested, and the “PBM E-score” value was -0.288.
For AGTATATG, the “PBM E-score” value was 0.143.
With AATGGGGT the “PBM E-score” value was -0.0055.
For CGTGAAAC, the “PBM E-score” value was 0.364.
ATTAAAAG was tested, and the “PBM E-score” value was 0.137.
TTACCAAA was tested, and the “PBM E-score” value was 0.263.
In the case of CCGCGCGC, the “PBM E-score” value is reported as 0.24.
In the case of AATCGAGG, the “PBM E-score” value is reported as 0.108.
With AACCATCT the “PBM E-score” value was 0.0768.
With GTGTTTTA the “PBM E-score” value was 0.405.
In the case of AGCCGGCG, the “PBM E-score” value is reported as 0.106.
In the case of CATAAATA, the “PBM E-score” value is reported as 0.268.
With AAAATTAG the “PBM E-score” value was 0.31.
In the case of ACATTAAA, the “PBM E-score” value is reported as 0.196.
With CTTTGTTA the “PBM E-score” value was 0.219.
In the case of GGATACTA, the “PBM E-score” value is reported as 0.0524.
For AAACAGTT, the “PBM E-score” value was 0.245.
For AGGTTGGA, the “PBM E-score” value was 0.114.
For ATCATCTC, the “PBM E-score” value was 0.0683.
For CCCTCCCC, the “PBM E-score” value was 0.333.
For AGCATCTG, the “PBM E-score” value was -0.159.
With GGTTGAGA the “PBM E-score” value was -0.103.
For GCCGCCCA, the “PBM E-score” value was 0.0226.
With ACTTTAAC the “PBM E-score” value was 0.162.
For CAGTGAAA, the “PBM E-score” value was 0.197.
In the case of CCATTTTC, the “PBM E-score” value is reported as 0.0892.
For CAATCATC, the “PBM E-score” value was -0.0782.
With AACAAAAC the “PBM E-score” value was 0.236.
CTGAACGA was tested, and the “PBM E-score” value was -0.167.
AATGTTAT was tested, and the “PBM E-score” value was 0.265.
For AATGGGGG, the “PBM E-score” value was -0.187.
In the case of CAGCAGCC, the “PBM E-score” value is reported as -0.0193.
